SMILES strings stand for the structures.
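Also: KINOMEscan kinase panel screen.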

The subject of one assay is CLK2. The conditions noted are these: concentration: 1 μM, replicates: in singlicate; n = 1.
For `COc1cc2ncn(-c3cc(OCC4CCCO4)c(C(N)=O)s3)c2cc1OC` (centres unmarked) [GSK204607], the “%Inh” value turned out to be 0%.

With `C[C@@H]1CCCCN1c1cc(-c2ccc3c(N)n[nH]c3c2)nc(N)n1` [GSK2258759], the “%Inh” value came to 0%.

Consider `COc1ccc(C2=C(Nc3cccc(C(=O)O)c3)C(=O)NC2=O)cc1` [SB-390765], for which the “%Inh” value amounted to 3%.

Consider `CCCc1ccc(S(=O)(=O)NC2CCN(c3ccnc(Nc4ccc(F)cc4)n3)C2)cc1` (centres unmarked) [GSK1379715], for which the “%Inh” value is recorded as 0%.

`O=C(Nc1ccccc1)Nc1cccc(Oc2ccc3nccn3n2)c1`: the “%Inh” value was 0%.

For `Cn1ccc2ncnc(Oc3ccc(Nc4nc5ccccc5[nH]4)cc3)c21`, the “%Inh” value is recorded as 12%.

Take `Cc1cccc(-c2cc(Nc3ccncc3)c3ccccc3n2)n1` [GSK223675]: the “%Inh” value is 0%.

In the case of `Cc1ccc(NC(=O)Nc2cccc(Cl)c2)cc1-c1ccc(C(=O)Nc2ccncc2)cc1` [GSK1398468], the “%Inh” value was found to be 0%.

On to `COc1ccc(CNC(=O)NC2CCN(c3ccnc(Nc4cc(OC)c(OC)c(OC)c4)n3)C2)cc1` (centres unmarked) [GSK1379748], for which the “%Inh” value is 0%.

`O=S(=O)(c1ccc(-c2ccnc3[nH]ccc23)cc1)N1CCCC1` [GSK846226]: the “%Inh” value worked out at 45%.

For the compound `COc1ccccc1-c1ccc2c(NC(=O)C3CC3)n[nH]c2n1` [SB-711239], the “%Inh” value came to 0%.

Consider `Cl.O=C(Nc1cccc(-c2nn3ncccc3c2-c2ccnc(Nc3cccnc3)n2)c1)c1c(F)cccc1F` [GSK312879], for which the “%Inh” value worked out at 3%.

In the case of `O=C(Nc1n[nH]c2nc(-c3nccs3)c(Br)cc12)C1CCCC1` [SB-742609], the “%Inh” value amounted to 0%.

In the case of `COc1cc(Nc2nccc(N3CCC(NC(=O)Nc4cc(C)ccc4C)C3)n2)cc(OC)c1OC` (centres unmarked) [GSK1379762], the “%Inh” value turned out to be 6%.

With `CC(=O)Nc1nc2cnc(Nc3cc(NC(=O)c4cccc(CCC#N)c4)ccc3C)nc2s1`, the “%Inh” value stood at 3%.

As for `Cc1cc(N2Cc3ccccc3C2)nc(Nc2ccc(S(=O)(=O)N3CCOCC3)cc2)n1.Cl` [GSK1669917], the “%Inh” value turned out to be 0%.

Regarding `Cc1cccc(-c2nc(C)cc(Nc3ccncc3)n2)n1` [GSK257997], the “%Inh” value amounted to 9%.

As for `O=c1cc(N2CCOCC2)nc2n(Cc3cccc(Cl)c3Cl)ccn12` [GSK2286295], the “%Inh” value stood at 14%.

As to `Cc1cc(-c2ccc3c(c2)CC[C@@H](N[C@@H](C)c2ccccc2)C3)cnc1N.Cl` [GW412617], the “%Inh” value is 0%.

On to `COc1ccccc1CNC(=O)c1cc(C(=O)c2ccccc2C)c[nH]1` [GSK364507], for which the “%Inh” value was determined as 0%.

`Cc1cccc(-c2nc(Nc3cccc(C(N)=O)c3)c3ccccc3n2)n1` [GW876019]: the “%Inh” value is listed as 6%.

Turning to `Cc1csc(-c2nc(Nc3ccncc3)c3ccccc3n2)n1` [GW869640], the “%Inh” value is on record as 19%.

Regarding `CS(=O)(=O)c1ccc(-c2nc3n(c2-c2ccncc2)CCC3)cc1` [SKF-105942], the “%Inh” value stood at 0%.

Regarding `Nc1ncnc2[nH]c(-c3ccccc3)nc12` [AH5015], the “%Inh” value is listed as 57%.

In the case of `Cc1cccc(-c2nc(Nc3ccncc3)c3ccccc3n2)n1` [GW855857], the “%Inh” value turned out to be 8%.

Regarding `COC(=O)c1c(-c2ccccc2)c2cc(OC)ccc2c(=O)n1Cc1ccccc1`, the “%Inh” value is on record as 4%.

In the case of `Cc1c(Cn2ccn3c(=O)cc(N4CCOCC4)nc23)cccc1C(F)(F)F` [GSK2289044], the “%Inh” value stood at 54%.

As to `COc1ccc(Nc2nccc(-c3cccc(NC(=O)c4cc5cc(F)ccc5[nH]4)c3)n2)cc1` [GSK1229782], the “%Inh” value amounted to 0%.

In the case of `O=C(O)COc1ncnc2cc(-c3ccc4[nH]ncc4c3)sc12`, the “%Inh” value is recorded as 43%.

Turning to `Cc1ccc(-c2cc(-c3c[nH]nc3-c3ccccn3)ccn2)cc1` [GW684088], the “%Inh” value is on record as 9%.

Take `Cc1c(O)cccc1Nc1ccnc2ccc(C(F)(F)F)cc12.Cl` [GW466413]: the “%Inh” value came out at 14%.

As to `CS(=O)(=O)c1ccc(-c2c(-c3ncn[nH]3)sc(N3CCOCC3)c2C#N)cc1`, the “%Inh” value is listed as 8%.

For the compound `Fc1cccc(COc2nnc(-c3ccc4c(c3)CCO4)o2)c1`, the “%Inh” value amounted to 13%.

As to `COc1cc2ncnc(Nc3ccc4nc(-c5ccccc5)[nH]c4c3)c2cc1OC.Cl` [GW282450], the “%Inh” value amounted to 0%.

In a further assay the test system is CLK3. The conditions noted are these: concentration: 1 μM, replicates: in singlicate; n = 1.
On to `COc1cc2ncn(-c3cc(OCC4CCCO4)c(C(N)=O)s3)c2cc1OC` (centres unmarked) [GSK204607], for which the “%Inh” value was found to be 10%.

As for `C[C@@H]1CCCCN1c1cc(-c2ccc3c(N)n[nH]c3c2)nc(N)n1` [GSK2258759], the “%Inh” value was determined as 0%.

In the case of `COc1ccc(C2=C(Nc3cccc(C(=O)O)c3)C(=O)NC2=O)cc1` [SB-390765], the “%Inh” value is 8%.

Turning to `CCCc1ccc(S(=O)(=O)NC2CCN(c3ccnc(Nc4ccc(F)cc4)n3)C2)cc1` (centres unmarked) [GSK1379715], the “%Inh” value is 10%.

Consider `O=C(Nc1ccccc1)Nc1cccc(Oc2ccc3nccn3n2)c1`, for which the “%Inh” value worked out at 0%.

`Cn1ccc2ncnc(Oc3ccc(Nc4nc5ccccc5[nH]4)cc3)c21`: the “%Inh” value is reported as 0%.

Take `Cc1cccc(-c2cc(Nc3ccncc3)c3ccccc3n2)n1` [GSK223675]: the “%Inh” value was found to be 10%.

For the compound `Cc1ccc(NC(=O)Nc2cccc(Cl)c2)cc1-c1ccc(C(=O)Nc2ccncc2)cc1` [GSK1398468], the “%Inh” value is reported as 12%.

On to `COc1ccc(CNC(=O)NC2CCN(c3ccnc(Nc4cc(OC)c(OC)c(OC)c4)n3)C2)cc1` (centres unmarked) [GSK1379748], for which the “%Inh” value was 0%.

As to `O=S(=O)(c1ccc(-c2ccnc3[nH]ccc23)cc1)N1CCCC1` [GSK846226], the “%Inh” value worked out at 57%.

On to `COc1ccccc1-c1ccc2c(NC(=O)C3CC3)n[nH]c2n1` [SB-711239], for which the “%Inh” value came to 0%.

In the case of `Cl.O=C(Nc1cccc(-c2nn3ncccc3c2-c2ccnc(Nc3cccnc3)n2)c1)c1c(F)cccc1F` [GSK312879], the “%Inh” value is on record as 0%.

In the case of `O=C(Nc1n[nH]c2nc(-c3nccs3)c(Br)cc12)C1CCCC1` [SB-742609], the “%Inh” value came out at 4%.

On to `COc1cc(Nc2nccc(N3CCC(NC(=O)Nc4cc(C)ccc4C)C3)n2)cc(OC)c1OC` (centres unmarked) [GSK1379762], for which the “%Inh” value is 0%.

On to `CC(=O)Nc1nc2cnc(Nc3cc(NC(=O)c4cccc(CCC#N)c4)ccc3C)nc2s1`, for which the “%Inh” value worked out at 0%.

On to `Cc1cc(N2Cc3ccccc3C2)nc(Nc2ccc(S(=O)(=O)N3CCOCC3)cc2)n1.Cl` [GSK1669917], for which the “%Inh” value came out at 1%.

For `Cc1cccc(-c2nc(C)cc(Nc3ccncc3)n2)n1` [GSK257997], the “%Inh” value is given as 15%.

With `O=c1cc(N2CCOCC2)nc2n(Cc3cccc(Cl)c3Cl)ccn12` [GSK2286295], the “%Inh” value worked out at 13%.

For `Cc1cc(-c2ccc3c(c2)CC[C@@H](N[C@@H](C)c2ccccc2)C3)cnc1N.Cl` [GW412617], the “%Inh” value was found to be 0%.

For `COc1ccccc1CNC(=O)c1cc(C(=O)c2ccccc2C)c[nH]1` [GSK364507], the “%Inh” value came to 0%.

As for `Cc1cccc(-c2nc(Nc3cccc(C(N)=O)c3)c3ccccc3n2)n1` [GW876019], the “%Inh” value stood at 14%.

Turning to `Cc1csc(-c2nc(Nc3ccncc3)c3ccccc3n2)n1` [GW869640], the “%Inh” value was found to be 35%.

In the case of `CS(=O)(=O)c1ccc(-c2nc3n(c2-c2ccncc2)CCC3)cc1` [SKF-105942], the “%Inh” value is listed as 0%.

Consider `Nc1ncnc2[nH]c(-c3ccccc3)nc12` [AH5015], for which the “%Inh” value was determined as 0%.

Regarding `Cc1cccc(-c2nc(Nc3ccncc3)c3ccccc3n2)n1` [GW855857], the “%Inh” value was 31%.

As for `COC(=O)c1c(-c2ccccc2)c2cc(OC)ccc2c(=O)n1Cc1ccccc1`, the “%Inh” value is recorded as 0%.

As for `Cc1c(Cn2ccn3c(=O)cc(N4CCOCC4)nc23)cccc1C(F)(F)F` [GSK2289044], the “%Inh” value is recorded as 20%.

For the compound `COc1ccc(Nc2nccc(-c3cccc(NC(=O)c4cc5cc(F)ccc5[nH]4)c3)n2)cc1` [GSK1229782], the “%Inh” value was found to be 12%.

Turning to `O=C(O)COc1ncnc2cc(-c3ccc4[nH]ncc4c3)sc12`, the “%Inh” value is listed as 0%.

Regarding `Cc1ccc(-c2cc(-c3c[nH]nc3-c3ccccn3)ccn2)cc1` [GW684088], the “%Inh” value was 0%.

As for `Cc1c(O)cccc1Nc1ccnc2ccc(C(F)(F)F)cc12.Cl` [GW466413], the “%Inh” value is recorded as 0%.

For the compound `CS(=O)(=O)c1ccc(-c2c(-c3ncn[nH]3)sc(N3CCOCC3)c2C#N)cc1`, the “%Inh” value is 0%.

Turning to `Fc1cccc(COc2nnc(-c3ccc4c(c3)CCO4)o2)c1`, the “%Inh” value was 0%.

Turning to `COc1cc2ncnc(Nc3ccc4nc(-c5ccccc5)[nH]c4c3)c2cc1OC.Cl` [GW282450], the “%Inh” value was determined as 12%.

The values are drawn from PMC5540273 (PLoS ONE, 2017).
